Pyk2 oligo antag – antagonists of Pyk2 self-association, primary screen, Q293 cells, FERM NanoBiT luminescence, HTS; 0.83% of 99,000 active; Protein-tyrosine kinase 2-beta (Homo sapiens), Q14289; z-score (the deposit names both 25 µM and 10 µM); AID 1347419, 2020; active compounds read low;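 active means Z-score of -3 or lower, scaled per plate to the spread of control and sample wells; inactive means z-score above -3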;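 further: negative z-score means lost luminescence so less FERM oligomerization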
CYP2C19 activ – human CYP2C19 activators, primary screen, biochemical, luminescence; Cytochrome P450 2C19 (Homo sapiens), P33261; recombinant CYP2C19, luciferin-H EGE luminescence; active compounds read high; 0 = fully inhibited enzyme, 1 = untreated enzyme; activation factor at 5 µM; 96,000 tested, under 10 active;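 active means activation factor of at least 2 at 5 µM in the primary screen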;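 further: 0 = wells with 2.5 mM tranylcypromine and 1 = vehicle-only wells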
Target sequence (P33261 whole entry, looked up): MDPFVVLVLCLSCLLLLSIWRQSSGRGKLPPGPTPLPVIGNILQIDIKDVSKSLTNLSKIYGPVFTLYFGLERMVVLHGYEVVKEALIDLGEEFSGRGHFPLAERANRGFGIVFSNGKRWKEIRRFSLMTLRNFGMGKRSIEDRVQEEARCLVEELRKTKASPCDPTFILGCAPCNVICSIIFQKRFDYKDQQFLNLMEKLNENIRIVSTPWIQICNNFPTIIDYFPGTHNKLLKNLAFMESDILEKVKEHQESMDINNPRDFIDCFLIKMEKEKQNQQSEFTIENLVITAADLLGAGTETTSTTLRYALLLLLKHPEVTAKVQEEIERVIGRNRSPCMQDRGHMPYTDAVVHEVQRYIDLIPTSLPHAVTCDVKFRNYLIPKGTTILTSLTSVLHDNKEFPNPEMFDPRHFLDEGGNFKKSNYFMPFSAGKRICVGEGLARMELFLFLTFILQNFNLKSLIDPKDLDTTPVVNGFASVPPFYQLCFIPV
CYP2C19 inh – blockers of cytochrome P450 2C19 activity – biochemical, luminescence, ADME assay, primary screen; 21% of 96,000 active; P33261; inhibition, % at 5 µM; AID 778, 2007; CYP2C19 Supersomes, luciferin-H EGE luminescence, 30 min;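 active means CYP2C19 inhibition above a set limit at 5 µM in the primary screen, cut at about 50% in these data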;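 further: plate controls were negative control wells for no effect and 2.5 mM tranylcypromine positive control for full effect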
CYP2C9 inhib – blockers of cytochrome P450 2C9 activity – biochemical, luminescence, ADME assay, primary screen. 20% of 96,000 active. P11712. inhibition, % at 5 µM. AID 777, 2007. CYP2C9 Supersomes, luciferin-H conversion;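 active means blocking of liver enzyme CYP2C9 beyond about 50% at 5 µM, limit read from the data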
CYP2C9 activ – human CYP2C9 activators, primary screen, biochemical, luminescence; 1.4% of 96,000 active; activation factor at 5 µM; AID 1024, 2008; recombinant CYP2C9, luciferin-H conversion; active compounds read high; factor 1 = untreated enzyme, 0 = blocked;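 active means activation factor of 2 or more for CYP2C9 at a 5 µM dose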;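 further: 0 = sulfaphenazole-blocked wells and 1 = vehicle-only wells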
Active calls of the source: *. An excerpt weighted towards active compounds, which were near 28% of everything screened.

For Cc1ccc(NC(=O)c2sc(Cl)nc2-c2ccccc2)cc1C the results were Pyk2 oligo antag -0.75, CYP2C19 activ 0.8, CYP2C19 inh 16, CYP2C9 inhib 16 and CYP2C9 activ 0.8.
COc1cc(C)c(Br)cc1S(=O)(=O)NCc1ccccc1 was read as Pyk2 oligo antag 2.4, CYP2C19 activ 0.3, CYP2C19 inh 65*, CYP2C9 inhib -38 and CYP2C9 activ 1.4.
`CC(C)(C)S(=O)(=O)c1c(C(=O)O)cccc1C(=O)O` gave Pyk2 oligo antag -0.31, CYP2C19 activ 1.2, CYP2C19 inh -22, CYP2C9 inhib -20 and CYP2C9 activ 1.2.
For COc1ccc(C)cc1-n1nnnc1SCc1nc2ccccc2s1 the results were Pyk2 oligo antag -2.8, CYP2C19 activ 0.3, CYP2C19 inh 73*, CYP2C9 inhib 78* and CYP2C9 activ 0.2.
`CCC1Oc2ccccc2N(CC(=O)NCCc2ccc(OC)c(OC)c2)C1=O` (stereo not drawn) gave Pyk2 oligo antag -0.54.
Screening CCC(=O)c1cc(F)c(N2CCN(S(=O)(=O)c3ccc(C)cc3)CC2)cc1C returned Pyk2 oligo antag -1.3, CYP2C19 activ 0.6, CYP2C19 inh 43, CYP2C9 inhib 59* and CYP2C9 activ 0.4.
O=C(NCCc1ccccc1F)C1CCCN1S(=O)(=O)c1ccccc1 (stereo not drawn) was read as Pyk2 oligo antag 0.76, CYP2C19 activ 0.2, CYP2C19 inh 79*, CYP2C9 inhib 26 and CYP2C9 activ 0.7.
`Cc1[nH]nc2c1C(c1ccc(-c3ccccc3C#N)o1)C(C#N)=C(N)O2` (stereo not drawn) gave Pyk2 oligo antag -0.55, CYP2C19 activ 0.3, CYP2C19 inh 68*, CYP2C9 inhib 93* and CYP2C9 activ 0.1.
`CC1=C(C(=O)Nc2ccccc2)C(c2ccc(C)cc2)N=C(Nc2nc3ccccc3o2)N1` (stereo not drawn) gave Pyk2 oligo antag -0.13, CYP2C19 activ 0.9, CYP2C19 inh 11, CYP2C9 inhib 35 and CYP2C9 activ 0.7.
For O=C(CCCOc1ccccc1)N1CCN(S(=O)(=O)c2cccs2)CC1 the results were Pyk2 oligo antag 0.51, CYP2C19 activ 0.9, CYP2C19 inh 13, CYP2C9 inhib 10 and CYP2C9 activ 0.9.
`O=C(NCc1ccc(Cl)cc1Cl)c1ccccn1` gave Pyk2 oligo antag 1.2, CYP2C19 activ 0, CYP2C19 inh 99*, CYP2C9 inhib -23 and CYP2C9 activ 1.2.
`Cc1cc(Nc2ccccc2)nn1C(=O)c1ccc([N+](=O)[O-])cc1` gave Pyk2 oligo antag 0.41.
`Clc1ccc(OCc2nn3c(-c4ccco4)nnc3s2)cc1` gave Pyk2 oligo antag 0.4, CYP2C19 activ 0.8, CYP2C19 inh 21, CYP2C9 inhib 17 and CYP2C9 activ 0.8.
`CC1(C)CC(=O)CC(=Nc2ccc(C(=O)O)cc2)C1` gave Pyk2 oligo antag 0.27, CYP2C19 activ 1.1, CYP2C19 inh -10, CYP2C9 inhib -12 and CYP2C9 activ 1.1.
For Cc1ccc(NC(=O)c2ccc(S(=O)(=O)N3CCCC3)cc2)cc1 the results were Pyk2 oligo antag 0.14.
`O=S(=O)(NCCc1ccccc1F)c1cccc(S(=O)(=O)N2CCOCC2)c1` gave Pyk2 oligo antag 0.04, CYP2C19 activ 0.1, CYP2C19 inh 88*, CYP2C9 inhib 62* and CYP2C9 activ 0.4.
COc1ccc(OC)c(NC(=O)C(CCS(C)(=O)=O)NC(C)=O)c1 (stereo not drawn) was read as Pyk2 oligo antag -0.06, CYP2C19 activ 1.2, CYP2C19 inh -16, CYP2C9 inhib -17 and CYP2C9 activ 1.2.
For Brc1ccccc1OCCCn1cnc2ccccc21 the results were Pyk2 oligo antag -3.9*, CYP2C19 activ 0.4, CYP2C19 inh 58*, CYP2C9 inhib 60* and CYP2C9 activ 0.4.
CCOC(=O)c1[nH]c2ccc(OC)cc2c1NC(=O)CCN1CCc2ccccc2C1 was read as Pyk2 oligo antag -0.02, CYP2C19 activ 0.9, CYP2C19 inh 6, CYP2C9 inhib 21 and CYP2C9 activ 0.8.
